These results are taken from the OligoGym collection.
Note: reference of the scale not given here.

The target in the first test is CORIN. Description: pooled miR-30 sensor sort-seq; sequence = guide strand. The conditions noted are these: shRNA.
In turn, TTGAGTATGTAGCTACAACTGT came in with a sensor-assay potency score (higher = more potent) of -0.57.

ATTTGTAAGAATAACATCGGAC registered a sensor-assay potency score (higher = more potent) of -0.147.

Take TTTATTGCTGTCTTTTATCAGT: the sensor-assay potency score (higher = more potent) was -0.911.

TTATTCAGACTGTTGTTCGGGT showed a sensor-assay potency score (higher = more potent) of 0.501.

Regarding TTGATATACATCCAGAATGGGG, the sensor-assay potency score (higher = more potent) was -1.35.

With TATTTGTAAGAATAACATCGGA, the sensor-assay potency score (higher = more potent) is -0.524.

ATGATCTTGATATACATCCAGA came in with a sensor-assay potency score (higher = more potent) of -1.55.

TAAAATTGCAGGTAGTATCTAT: the sensor-assay potency score (higher = more potent) was 0.492.

Regarding TTAAACATGTAAATTATCTTGG, the sensor-assay potency score (higher = more potent) was 0.389.

The target of another test is CORO2B. Described as above. The conditions noted are these: shRNA.
TTTTCTAATAAATCTATTCCGT registered a sensor-assay potency score (higher = more potent) of -0.324.

The sequence TTGTAGTCGTAGCCAGCGCTGA showed a sensor-assay potency score (higher = more potent) of -0.89.

ATCTGTCTTGTGTTCCACCTGG had a sensor-assay potency score (higher = more potent) of -0.685.

As to TTGTCGTGCACATTCTTGGTGA, the sensor-assay potency score (higher = more potent) was -0.294.

Regarding TTGTAGAAGCGGAACACCTCGC, the sensor-assay potency score (higher = more potent) is -0.204.

With TTCTTGTCCTTGCACGTGGTGG, the sensor-assay potency score (higher = more potent) is -1.22.

Regarding TAGAAGCGGAACACCTCGCAGG, the sensor-assay potency score (higher = more potent) is -0.524.

TAATGCATCTAGTAGATCCTAG displayed a sensor-assay potency score (higher = more potent) of 0.537.

For TTTCTAATAAATCTATTCCGTT, the sensor-assay potency score (higher = more potent) is -1.03.

Sequence TATTTCAATTCTATCCTTGGGA gave a sensor-assay potency score (higher = more potent) of 0.222.

As for TAGACATTCCGGAACTTGGAGC, the sensor-assay potency score (higher = more potent) was -1.06.

TTCTAATAAATCTATTCCGTTG displayed a sensor-assay potency score (higher = more potent) of -0.9.

The next test addresses COX10. The description is as above. The conditions noted are these: shRNA.
Regarding TGCAGTGGTACTTACAACCAGA, the sensor-assay potency score (higher = more potent) was -1.05.

As to TTCAGTGGTGTGTAGCAGCAGG, the sensor-assay potency score (higher = more potent) was -0.511.

In the case of TATTGTTAGAAGGACTATGGTT, the sensor-assay potency score (higher = more potent) is -0.28.

TAACCGTATTTGGTAACCGAGA displayed a sensor-assay potency score (higher = more potent) of -1.58.

TCTGCGTCCACGTAGAAGCGGA showed a sensor-assay potency score (higher = more potent) of -0.792.

For TACACTTGCAGCTTCATCTCTT, the sensor-assay potency score (higher = more potent) is 1.01.

TTTCTGCTTTGGCTTGACCTGA yielded a sensor-assay potency score (higher = more potent) of -0.722.

On to TGATTTTGGATAGTCGAGCCAA, for which the sensor-assay potency score (higher = more potent) is -0.198.

In turn, TTTTAGAAGGAACTGCTTCCAA showed a sensor-assay potency score (higher = more potent) of -0.134.

In turn, TATTGAGTCTTCAATTACTGAG gave a sensor-assay potency score (higher = more potent) of -0.782.

On to TACCACAACATGCTCGCCTGGC, for which the sensor-assay potency score (higher = more potent) is -0.0841.

The sequence TTTAGAAGGAACTGCTTCCAAC returned a sensor-assay potency score (higher = more potent) of -0.611.

Take TTTCTGGACAAAGATAGGCTGG: the sensor-assay potency score (higher = more potent) was -0.448.

In turn, ATAATCTTGTTCTAAACCCAGC yielded a sensor-assay potency score (higher = more potent) of -0.854.

As to TTGAAATGAGGAAACTGCCAGG, the sensor-assay potency score (higher = more potent) was -0.59.

For the sequence TTCGTTTATAATCTTGTTCTAA, the sensor-assay potency score (higher = more potent) came out at 0.241.

Sequence TTTGAGGAAGCTAAAGTGCTGA came in with a sensor-assay potency score (higher = more potent) of 0.14.

As to TCTAGTTCTATCAATTCCTTTT, the sensor-assay potency score (higher = more potent) was -0.971.

Turning to TTGTATTCACTGACTGAGCTGA, the sensor-assay potency score (higher = more potent) is -0.0577.
